Screening data deposited in PubChem BioAssay by National Center for Advancing Translational Sciences (NCATS).
Only some compounds are listed: those with a hit (about 7.4% of all), similar ones and a draw of the others.
SMN2 splice enh – SMN2 splice variant enhancement; Potency, µM (doses to about 46.1 µM), actives largely listed as activators; 210,000 tested, 2.8% active; HEK293 SMN2-luciferase splicing reporter, luminescence, 30-36 h; also: nearly all actives have a fitted effect of over 55% in size
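HEK293 cells carry an SMN2 […]–luciferase reporter in which exon 7 inclusion puts luciferase in frame. Cells were plated 10-12 h before compound addition, then incubated 30-36 h at 37C. ONE-Glo luminescence was read; sodium butyrate at 4.5 mM final served as control.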
ELG1 genotox – inducers of genotoxicity in HEK293T ELG1-luciferase cells; HEK293T ELG1-luciferase reporter, luminescence, 16 h; Potency, µM (series often up to 46 µM), actives largely listed as activators; 330,000 tested, 1.3% active; AID 504466; also: nearly all actives have a fitted effect of over 60% in size
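Cells (2,000/well) expressing the ELG1-luciferase fusion are dosed by pin tool and kept 16 hr at 37 °C, 5% CO2. Signal comes from ONE-Glo luciferase reagent after 30 min at room temperature.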
Rab9 promoter act – activators of Rab9 promoter | AID 485297 | Huh7 Rab9 promoter-luciferase reporter, luminescence, 24 h | Potency, µM (titrated, usually from 9.22 µM), actives largely listed as activators | 320,000 tested, 2.8% active; also: nearly all actives have a fitted effect of over 60% in size
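Luciferase signal after 10 min detection reagent at ambient indicates Rab9 promoter upregulation; stably transfected Huh7 cells were treated 24 h with compound in DMSO at 37 °C, 5% CO2.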
NPC1 prom act – NPC1 promoter activation; Huh7 NPC1 promoter luciferase reporter, 24 h; 320,000 tested, 2.4% active; Potency, µM (titrated, usually from 9.22 µM), usual class: activators; AID 485313; also: nearly all actives have a fitted effect of over 60% in size
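Luminescence from an NPC1 promoter-driven luciferase reporter in stably transfected Huh7 cells was measured after 24 h compound treatment at 37 °C, followed by 10 min ambient incubation with luciferase detection reagent.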
Luc counter – counter-screen: inhibitors of Kinase-Glo firefly luciferase; Potency, µM (highest dose often 38.3 µM), most hits filed as inhibitors; 200,000 tested, 0.28% active; Kinase-Glo luciferase, ATP luminescence, 8 min; Q27757; also: nearly all actives have a fitted effect of over 60% in size
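Kinase-Glo luciferase light output from ATP and luciferin was measured with 10 uM ATP, within the enzyme's linear range. Buffer: 50 mM imidazole pH 7.2, 50 mM KCl, 7 mM MgCl2, 0.01% Tween 20, 0.05% BSA; luminescence read after 8 min at ambient temperature.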
FLuc counter – firefly luciferase modulation, counter-screen for miR-21 project; P08659; purified FLuc, Km substrates, luminescence inhibition; Potency, µM (top dose mostly 57.5 µM), usual class: inhibitors; 360,000 tested, 6.9% active; AID 588342; also: nearly all actives have a fitted effect of over 55% in size
Target sequence (P08659 whole entry, looked up): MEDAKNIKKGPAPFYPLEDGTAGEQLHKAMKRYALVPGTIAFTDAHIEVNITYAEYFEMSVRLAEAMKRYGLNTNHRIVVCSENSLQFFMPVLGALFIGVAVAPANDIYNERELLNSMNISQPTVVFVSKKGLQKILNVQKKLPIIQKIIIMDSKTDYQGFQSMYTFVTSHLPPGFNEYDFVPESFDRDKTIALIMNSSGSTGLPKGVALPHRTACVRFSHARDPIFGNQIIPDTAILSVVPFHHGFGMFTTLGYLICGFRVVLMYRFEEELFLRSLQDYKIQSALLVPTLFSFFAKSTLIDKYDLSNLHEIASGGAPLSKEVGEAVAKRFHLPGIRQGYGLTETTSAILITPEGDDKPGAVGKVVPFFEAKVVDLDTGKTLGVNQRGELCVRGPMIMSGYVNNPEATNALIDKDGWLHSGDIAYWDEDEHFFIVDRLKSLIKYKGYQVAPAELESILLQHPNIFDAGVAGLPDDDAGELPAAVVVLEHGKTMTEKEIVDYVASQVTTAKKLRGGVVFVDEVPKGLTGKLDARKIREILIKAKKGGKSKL
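Biochemical qHTS of compounds, final roughly 60 µM downward over six points, against 10 nM purified firefly luciferase using Km concentrations of substrates (10 uM D-luciferin, 10 uM ATP) in Tris acetate pH 7.5 buffer; luminescence output.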
Large screens that a line does not name were inactive. Calls follow the shape of the dose curve; as a rule, active = well fitted curve in the direction sought with a large enough effect; inconclusive = small, poorly fitted or top-dose-only effect, or another doubt; inactive = no such curve, though single readings can be large; an effect the other way counts as inactive or inconclusive.

O=C1CCC(C(=O)Nc2cccc3ccccc23)N1 (stereo not given)	SMN2 splice enh 7.94µM
Cc1ccc(OCCC(=O)OCC(=O)N2CCN(S(=O)(=O)c3ccc(C)cc3)CC2)cc1	none (no result: SMN2 splice enh, Luc counter)
O=C(Nc1ccc(Nc2ccccc2)cc1)c1ccco1	SMN2 splice enh 13µM, ELG1 genotox 9.2µM, Rab9 promoter act 0.56µM, NPC1 prom act inconclusive, FLuc counter 7.6µM
CC1(C)CC(=O)C=C(NCC(O)c2ccccc2)C1 (stereo not given)	none (no result: SMN2 splice enh, Luc counter)
Cc1nc2nc(SCC(=O)NC(C)c3ccccc3)nn2c(C)c1Cc1c(F)cccc1Cl (stereo not given)	none (no result: ELG1 genotox, Rab9 promoter act, NPC1 prom act, Luc counter)
O=C(/C(=N/N=C/c1ccc(O)c(O)c1O)c1ccccc1)c1ccccc1	SMN2 splice enh 3.2µM
O=C(NOCc1ccccc1)c1ccccc1	ELG1 genotox 6.5µM, Rab9 promoter act 1.8µM, NPC1 prom act 3.2µM, FLuc counter 6µM (no result: SMN2 splice enh, Luc counter)
COc1ccc2[nH]cc(S(=O)(=O)c3ccc(C)c(C)c3)c(=O)c2c1	none (no result: ELG1 genotox, Rab9 promoter act, NPC1 prom act, Luc counter)
CN(C)c1ccc(CNc2ccccn2)cc1	ELG1 genotox inconclusive, Rab9 promoter act inconclusive, NPC1 prom act inconclusive, FLuc counter 13.5µM (no result: SMN2 splice enh, Luc counter)
Cc1cc(C)nc(N(C#N)CC(=O)c2ccccc2)n1	FLuc counter 21.3µM (no result: SMN2 splice enh)
CC(=O)CSc1ncnc2c1oc1ccccc12	ELG1 genotox inconclusive, FLuc counter inconclusive
O=[N+]([O-])c1cccc(-c2nnc(-c3ccc4c(c3)OCO4)o2)c1	SMN2 splice enh 11.2µM, ELG1 genotox inconclusive, Rab9 promoter act 2.24µM, NPC1 prom act 2.51µM, FLuc counter 2.69µM
COc1cc(OC)cc(C(=O)N2CCC(N3CCCCCC3)CC2)c1	none
Cc1ccccc1NC(=S)N1CCN(c2ccccc2Cl)CC1	none (no result: SMN2 splice enh, Luc counter)
Cc1cccc(/C(N)=N/OC(=O)c2cccs2)c1	SMN2 splice enh inconclusive, ELG1 genotox inconclusive, Rab9 promoter act 1.3µM, NPC1 prom act 1.1µM, Luc counter 2.5µM, FLuc counter 0.76µM
Cc1ccc(-c2nnc(CCC(=O)NCC3C4CC5CC(C4)CC3C5)o2)s1 (stereo not given)	ELG1 genotox inconclusive, Rab9 promoter act 2.5µM, NPC1 prom act inconclusive, FLuc counter 19µM (no result: SMN2 splice enh)
Cc1ccc(NC(=O)Cn2c(-c3nonc3N)nc3ccccc32)cc1Cl	none (no result: ELG1 genotox, Rab9 promoter act, NPC1 prom act, Luc counter)
COc1cccc(C(=O)Nc2cccc(NC(=O)c3cccs3)c2)c1	FLuc counter 21.3µM (no result: SMN2 splice enh, Luc counter)
COc1ccc(Nc2nc(N)c3cc(OC)c(OC)cc3n2)cc1	FLuc counter 15µM (no result: ELG1 genotox, Rab9 promoter act, NPC1 prom act, Luc counter)
CC(C)CN1C(=O)c2ccc(C(=O)Nc3ccc(O)cc3C(=O)O)cc2C1=O	FLuc counter 6µM (no result: SMN2 splice enh, Luc counter)
CCOC(=O)c1cnc(SCc2cccc(C)c2)nc1N	SMN2 splice enh inconclusive, ELG1 genotox 16µM, FLuc counter inconclusive
Cc1ccc(Cl)cc1N1CCN(C(=O)c2ccc(NS(=O)(=O)c3c(C)noc3C)cc2)CC1	none
O=C(Nc1ccc(C(=O)N2CCN(c3ccccc3F)CC2)cc1)c1nsc2ccccc12	FLuc counter 5.36µM (no result: SMN2 splice enh, ELG1 genotox, Rab9 promoter act, NPC1 prom act, Luc counter)
CCOC(=O)c1n[nH]c(=O)c2ccccc12	none (no result: SMN2 splice enh, Luc counter)
COc1ccccc1C(=O)C1CCCN(C(=O)c2cc(CC(C)C)nc(C)n2)C1 (stereo not given)	none (no result: SMN2 splice enh)
CCN(CC)c1ccc(C=C2C(=O)OC3(CCCCC3)OC2=O)cc1	FLuc counter inconclusive
COc1ccc(CNC(C)C(=O)Nc2ccc3ccccc3c2)cc1OC (stereo not given)	none
Cc1ccccc1C(=O)Nc1cccc(NC(=O)c2ccc(-c3ccc(Br)cc3)o2)c1	FLuc counter 4.78µM
COc1ccc(-c2nc(C)c(CCNC(=O)c3cccc(C)c3)s2)cc1OC	FLuc counter 23.9µM (no result: SMN2 splice enh, ELG1 genotox, Rab9 promoter act, NPC1 prom act, Luc counter)
O=C(O)CCCc1ccc2c(c1)CCc1ccccc1-2	FLuc counter 4.3µM (no result: SMN2 splice enh, Luc counter)
COc1ccccc1C(=O)Nc1cccc2c1CCCC2	FLuc counter inconclusive (no result: SMN2 splice enh, Luc counter)
CCN1CCN(S(=O)(=O)CC2(C)C3CCC2(C)C(=O)C3Br)CC1 (stereo not given)	none
CCOC(=O)CN(C)C(=O)CCc1nnc(-c2ccc(-c3ccccc3)cc2)o1	FLuc counter inconclusive (no result: SMN2 splice enh, Luc counter)
